# Test results taken from PubChem BioAssay AID1986 (Sanford-Burnham Center for Chemical Genomics, 2009).
# Where “and” joins values, the source holds several entries; their conditions need not be identical. Identical values can stand only once. The whole screen tested about 290,000 compounds, of which about 890 (0.31%) were called active. Rule as the data show it: active = inhibition mostly above about 52% (no sharp cut-off); inactive = mostly below about 76%. Only a selection was taken, and actives are over-represented in it overall.
# Assay: inhibitors of HIV fusion peptide binding, primary screen, biochemical, uHTS, fluorescence dequenching (AID 1986)
# Details: cell-free peptide binding, 30 min, stronger effect = higher value
# [1] = measured here: repeat confirmation average inhibition, at 18.6 µM
Compound,inhibition (at 20 µM),inhibition [1] [%]
O=c1[nH]c(=O)n(-c2ccccc2F)c(O)c1/C=C1\C=Nc2ccccc21,20.7% (inactive),–
Cc1ccc(-n2c(O)c(/C=N/c3ncc(Br)cc3Br)c(=O)[nH]c2=O)cc1,64% (inactive),2.3
CCOc1cccc(N2C(=O)/C(=C/c3ccco3)C(=O)NC2=S)c1,15.4% (inactive),–
Clc1cccc(N2CCNCC2)n1,0.9% (inactive),–
Cc1ccc(N2C(=O)NC(=O)C(CCc3ccccn3)(Cc3cccc(Cl)c3Cl)C2=O)cc1 (stereo unspecified),0.2% (inactive),–
CCCCn1c(O)c(C(C)=NCCc2c[nH]c3ccccc23)c(=O)[nH]c1=O,0.5% (inactive),–
CCOc1ccc(N2C(=O)NC(=O)/C(=C\c3ccc(N4CCCCC4)o3)C2=O)cc1,152% (inactive),–
COc1cc(OC)c(C=O)c(OC(=O)N(C)C)c1,0.7% (inactive),–
CN1C(=O)C(=Cc2ccc(N3CCOCC3)o2)C(=O)N(C)C1=S,144% (inactive),–
O=C(/C=C/c1c[nH]c2ccccc12)c1c(O)n(CCc2ccccc2)c(=O)[nH]c1=O,148% (inactive),–
Cc1ccccc1N1C(=O)/C(=C/c2ccco2)C(=O)NC1=S,76.1% (active),–
Cc1ccccc1N1C(=O)NC(=O)/C(=C/c2ccc(N3CCOCC3)o2)C1=O,124% (active),80.2
CCCC[N+]12CCC(CC1)C(=C(c1ccccc1)c1ccccc1)C2,1.1% (inactive),–
Cc1cc(N2CCCCC2)ccc1C=C1C(=O)N(C)C(=S)N(C)C1=O,17.8% (inactive),–
O=C1NC(=O)C(=Cc2ccc(N3CCOCC3)o2)C(=O)N1,127% (inactive),–
Cc1ccc(-n2c(O)c(C=Nc3ccc(Br)cn3)c(=O)[nH]c2=O)cc1,124% (active),–
Cn1c(O)c(/C=C/C=Nc2ccccc2)c(=O)n(C)c1=O,52.8% (inactive),27.8
O=C1Nc2ccc(Br)cc2C(c2ccc(Cl)cc2)=NC1O (stereo unspecified),-1.3% (inactive),–
O=C(CNC(=O)c1ccc(Br)cc1)Nc1ccc(Br)cc1C(=O)c1ccccc1,1.3% (inactive),–
CC1CC2(O)c3no[n+]([O-])c3CCC2N1O (stereo unspecified),1.4% (inactive),–
CN1C(=O)C(=Cc2ccc(Sc3ccccc3)o2)C(=O)N(C)C1=O,15.9% (inactive),–
Cc1ccc(-n2c(O)c(/C=C/C=Nc3ccccc3)c(=O)[nH]c2=O)cc1,74.3% (active),–
O=C1NC(=O)N(c2ccc3c(c2)OCO3)C(=O)/C1=C/c1ccc(N2CCCC2)o1,111% (active),89.9

Compound,inhibition (at 20 µM),inhibition [1] [%]
N#CC(C#N)=Cc1ccc(N2CCCC2)cc1,11.8% (inactive),–
CCOP(=O)(OCC)/C(C#N)=C/c1ccoc1,13.5% (inactive),–
O=c1[nH]c(=O)n(-c2ccccc2)c(O)c1/C=C/C=Nc1ccccc1,147% (inactive),–
CCOC(=O)C1C(=O)N(C)C2(C)CC1c1ccccc1O2 (stereo unspecified),1.4% (inactive),–
O=c1[nH]c(=O)n(CC2CCCO2)c(O)c1/C=C1\C=Nc2ccccc21 (stereo unspecified),5.1% (inactive) and 14.6% (inactive),–
CCN(CC)c1ccc(/C=N/c2sc3c(c2C#N)C2CCN3CC2)c(O)c1,120% (active),193
CCOC(=O)N(CC)c1ccc(C(O)(C(=O)OC)C(F)(F)F)cc1 (stereo unspecified),1.2% (inactive),–
Cc1cc(C)cc(-n2c(O)c(C=Nc3ccc(N4CCOCC4)cc3)c(=O)[nH]c2=S)c1,23.1% (inactive),–
CCCCn1c(O)c(/C=C2\C=Nc3ccccc32)c(=O)[nH]c1=O,78.2% (active),–
CNc1ccc2nc3ccccc3[n+](C)c2c1,20.9% (inactive),–
CN1C(=O)/C(=C/c2ccc(N3CCCCCC3)o2)C(=O)NC1=S,103% (active),52.7
CCCCn1c(=O)c(C=Nc2cccnc2Cl)c(O)n(CCCCl)c1=O,37.8% (inactive),–
Cc1cccc(N2C(=O)/C(=C/c3ccc(N4CCN(C)CC4)o3)C(=O)NC2=S)c1C,13.2% (inactive),–
Cn1c(O)c(/C=C/C=Nc2ccccc2)c(=O)n(C)c1=S,91.4% (active),60.5
NCCCC(=O)OC1N=C(c2ccccc2Cl)c2cc(Br)ccc2NC1=O (stereo unspecified),-0.8% (inactive),–
O=C1NC(=O)N(c2cccc(Cl)c2)C(=O)/C1=C\c1ccc(Sc2nc3ccccc3[nH]2)o1,78.9% (active),–
CC(=O)NNC(=O)CN1C(=O)CN=C(c2ccccc2)c2cc(Br)ccc21,2.1% (inactive),–
O=c1[nH]c(=S)n(-c2ccc(Cl)cc2)c(O)c1C=Nc1ccc(N2CCOCC2)cc1,102% (active),80.1
CCCCn1c(=O)c(C(=O)NCc2ccco2)c(O)c2ccccc21,4.7% (inactive),–
O=c1[nH]c(=O)n(Cc2ccccc2)c(O)c1/C=C1\C=Nc2ccccc21,102% (active),66.2
Cc1cccc(-n2c(O)c(C=Nc3ccc(Br)cn3)c(=O)[nH]c2=O)c1,144% (inactive),–
CN(C)C(=O)Oc1ccc(Cl)c2cccnc12,3.9% (inactive),–
C=CCn1c(=O)c(C=Nc2cccnc2Cl)c(O)n(CCCC)c1=O,119% (inactive),1.7

Compound,inhibition (at 20 µM),inhibition [1] [%]
Cc1cc(N2CCCC2)ccc1C=C(C#N)C#N,80.3% (active),–
Cc1cccc(-n2c(O)c(/C=C/C=Nc3ccccc3)c(=O)[nH]c2=O)c1,147% (inactive),–
CC(C)Cc1nnc(NC(=O)CCC(=O)N2CCC3(CC2)OCCO3)s1,-0.2% (inactive),–
N#Cc1c(/N=C/c2ccc(O)cc2O)sc2c1C1CCN2CC1,3% (inactive),–
CC(=O)c1ccccc1NC(=O)C1C2CCC(O2)C1C(=O)O (stereo unspecified),0% (inactive),–
CN1C(=O)C(=Cc2ccc(N3CCCCC3)o2)C(=O)N(C)C1=S,103% (active),52.4
COc1cc(C(=S)N2CCOCC2)cc(OC)c1OC(=O)Cc1ccccc1,-1.3% (inactive),–
CCC(=O)N1CC(=O)Nc2ccc(Cl)cc2C1c1ccc(F)cc1 (stereo unspecified),-1.6% (inactive),–
CN1CCN(c2ccc(/C=C3\C(=O)NC(=S)N(c4cccc(Br)c4)C3=O)o2)CC1,53.7% (active),–
CC(=O)c1c(C)n(Cc2ccccc2Cl)c2ccc(O)cc12,-2.4% (inactive),–
CN1C(=O)C(=Cc2ccc(N3CCOCC3)o2)C(=O)N(C)C1=O,69.4% (active),81.3
C=CCn1c(O)c(/C=C2\C=Nc3ccccc32)c(=O)[nH]c1=O,12.9% (inactive),–
O=C1NC(=O)N(c2ccccc2F)C(=O)/C1=C/c1ccc(Sc2nc3ccccc3[nH]2)o1,39% (inactive),–
Cc1cc(NC(=O)C(Cl)(Cl)Cl)no1,1% (inactive),–
C[C@]12CCC3C(CCC4=C/C(=N/OCC(=O)NC(CCC(=O)O)C(=O)O)CC[C@@]43C)C1CCC2O (stereo partly specified),3.9% (inactive),–
Cc1nc2ccc(Cl)cc2c(=O)n1-c1ccc([N+](=O)[O-])cc1,-1.1% (inactive),–
O=C(CCc1nnc2ccc(NCc3ccccc3Cl)nn12)N1CCC2(CC1)OCCO2,1% (inactive),–
O=C1NC(=S)N(c2ccccc2)C(=O)/C1=C/c1ccco1,29.6% (inactive),–
Cc1ccccc1N1C(=O)NC(=O)/C(=C\c2cc(Br)c(N3CCOCC3)o2)C1=O,147% (inactive),–
c1ccc(-c2[nH]c[n+](CC3CO3)c2-c2ccccc2)cc1 (stereo unspecified),12.3% (inactive),–
FC(F)(F)c1ccccc1NC1=NCCCS1,-1% (inactive),–
CN1CCN(c2ccc(Cl)cc2N)CC1,0.1% (inactive),–
CCN1C(=O)C(=Cc2ccc(N3CCOCC3)o2)C(=O)N(CC)C1=S,136% (inactive),–

Compound,inhibition (at 20 µM),inhibition [1] [%]
O=C1NC(=O)N(c2ccccc2)C(=O)/C1=C\c1ccccc1[N+](=O)[O-],3.7% (inactive),–
Cc1cc(C=C(C#N)C#N)ccc1N1CCCC1,40.1% (inactive),–
CC(=NCC1CCCO1)c1c(O)n(C)c(=O)n(C)c1=O (stereo unspecified),-2.1% (inactive),–
CCN(CC)c1ccc(C=C2C(=O)N(C)C(=S)N(C)C2=O)o1,91% (active),50.9
CN1C(=O)C(=Cc2ccc(N3CCCCCC3)o2)C(=O)N(C)C1=S,149% (inactive),–
Cc1cccc(OCC(=O)N2CCN(Cc3ccc([N+](=O)[O-])cc3)CC2)c1,-1.3% (inactive),–
O=c1[nH]c(=S)n(-c2ccc(Br)cc2)c(O)c1C=Nc1ccc(N2CCOCC2)cc1,24.5% (inactive),–
O=C1NC(=O)N(c2ccc3c(c2)OCO3)C(=O)/C1=C\c1ccc(N2CCCCC2)o1,112% (active),70.4
CCCCn1c(O)c(C(=O)/C=C/c2c[nH]c3ccccc23)c(=O)[nH]c1=O,97.6% (active),–
O=C1NC(=O)N(c2ccc3c(c2)OCO3)C(=O)/C1=C/c1ccc(N2CCCCC2)o1,0.8% (inactive),–
O=c1c(C=Nc2cccnc2Cl)c(O)n(CCCCl)c(=O)n1C1CCCCC1,71% (active),–
CN1CCC(C)(O)C2CCCCC21 (stereo unspecified),-1.3% (inactive),–
O=C1NC(=O)N(c2ccc3c(c2)OCO3)C(=O)/C1=C/c1cccs1,12.1% (inactive),–
CCOc1ccc(-n2c(O)c(/C=C3\C=Nc4ccccc43)c(=O)[nH]c2=O)cc1,166% (inactive),–
O=C1NC(=O)N(c2ccc3c(c2)OCO3)C(=O)/C1=C\c1ccc(-c2ccccc2C(=O)O)o1,22.4% (inactive),–
CN1C(=O)/C(=C\c2ccc(N3CCCCC3)o2)C(=O)NC1=S,151% (inactive),–
CCN(CC)c1ccc(/C=C2\C(=O)NC(=S)N(C)C2=O)o1,149% (inactive),–
CN1C(=O)/C(=C\c2ccc(N3CCCCCC3)cc2)C(=O)NC1=S,1.7% (inactive),–
Cn1c(O)c(C=Nc2ccccc2)c(=O)n(C)c1=O,1.3% (inactive),–
O=C1NC(=O)N(c2ccc(Cl)cc2)C(=O)/C1=C\c1ccc(Sc2nc3ccccc3[nH]2)o1,60.1% (inactive),26
Fc1ccc(Cn2nnnc2C(c2ccc(F)cc2)N2CC=C(c3ccc(F)cc3)CC2)cc1 (stereo unspecified),-1.1% (inactive),–
Cc1cc(C)cc(N2C(=O)/C(=C\c3ccc(N4CCN(C)CC4)o3)C(=O)NC2=S)c1,149% (inactive),–
